Vaccinia Venus: inhibitors of vaccinia virus (Venus reporter); Potency, µM (highest dose often 36.5 µM), actives largely listed as inhibitors; 0.46% of 330,000 active; Vaccinia virus Venus reporter expression, fluorescence; calls by dose curve; tested in A549 cells; also: nearly all actives have a fitted effect of over 30% in size
Marburg entry inh: inhibitors of Marburg virus binding or cell entry. Marburg virus pseudotyped entry inhibition, cell reporter. 1.8% of 300,000 active. Potency, µM (top dose mostly 37.8 µM), usual class: inhibitors; calls by dose curve; tested in HEK293 cells
Lassa entry inh: blocks Lassa virus binding to or entry into cells. AID 540256. Potency, µM (doses to about 37.9 µM), hits mostly inhibitors. Lassa virus pseudotype entry inhibition, cell reporter. 1.2% of 300,000 active; calls by dose curve; tested in HEK293 cells; also: nearly all actives have a fitted effect of over 50% in size
HCV inhibitor: blocks hepatitis C virus. Huh7.5.1 HCVcc-Cre infection, luciferase reporter, 44 h. Potency, µM (titrated, usually from 41.8 µM), usual class: inhibitors. 3.4% of 340,000 active; active = well fitted inhibition curve with a large enough effect; inconclusive = small, poorly fitted or top-dose-only effect, or another doubt; inactive = no such curve, though single readings can be large or run the other way
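HCVcc-Cre virus at an moi near 0.5 was added right after compound to cells cultured 4 h from seeding (1,000 cells/well). Luciferase activity was determined 44 h later, 15 min after substrate addition at RT.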
FMDV inh: foot and mouth disease virus antiviral activity; Potency, µM (doses to about 57.9 µM), hits mostly inhibitors; 1.2% of 410,000 active; FMDV antiviral cell-based qHTS; calls by dose curve; tested in HEK293T cells; also: read-out not given here; nearly all actives have a fitted effect of over 45% in size
Vaccinia mCherry: vaccinia inhibition (mCherry reporter); AID 720579; 0.63% of 310,000 active; Vaccinia virus mCherry reporter infection, fluorescence; Potency, µM (series often up to 36.5 µM), most hits filed as inhibitors; calls by dose curve; tested in A549 cells; also: nearly all actives have a fitted effect of over 35% in size
Numbers stand for hits; – = inactive; ? = inconclusive; · = no result given; ! = a repeat was not active; [ ] = dose if it differs, or a comment. The list is not random: actives were taken first. Their share in the collection is about 5.3%.

SMILES | Vaccinia Venus | Marburg entry inh | Lassa entry inh | HCV inhibitor | FMDV inh | Vaccinia mCherry
CCOC(=O)c1c(C)nc2c(C)cccn12 | – | – | – | – | – | –
CCOC(=O)c1cnn(-c2ccc(C(=O)Nc3cccc(C(C)=O)c3)cc2)c1N | – | · | – | · | – | –
Cc1nn(-c2ccccc2)c(C)c1NC(=O)COc1ccccc1C#N | – | · | · | · | – | –
C=CC[n+]1ccc(/C=C2\C=Cc3cc(C)ccc3N2CC)c2ccccc21 | · | · | · | 2.5µM | 35µM | ·
CC(=O)O[C@H]1C[C@@H]2OC3C=C(C)CCC3(C)[C@@]1(C)[C@@]21CO1 (some centres not stated) | · | 0.45µM | · | · | · | ·
O=C1c2c(O)ccc(O)c2C(=O)c2c(NCCNCCO)ccc(NCCNCCO)c21 | 10µM | 0.0562µM | 0.501µM | 1.12µM | ? | ?
CC[C@@H]1C=C(C)C[C@H](C)C[C@H](OC)[C@H]2O[C@@](O)(C(=O)C(=O)N3CCCC[C@H]3C(=O)O[C@H](/C(C)=C/[C@@H]3CC[C@@H](O)[C@H](OC)C3)[C@H](C)[C@@H](O)CC1=O)[C@H](C)C[C@@H]2OC | · | 6.51µM | ? | –[8.37 µM] | · | ·
COc1ccc2c(c1)c1c(c(=O)n(Cc3ccccc3)c(=O)n1CC(=O)NCc1ccc(C)cc1)n2C | – | · | – | · | – | –
Cc1ccc(S(=O)(=O)n2nc(-c3ccco3)nc2NCc2ccc(N(C)C)cc2)cc1 | – | – | – | · | – | –
O=C(NC(=S)Nc1ccccc1O)c1cncc(Br)c1 | ? | – | – | – | – | 14µM
C=C1CC(COc2ccc3c(C)c(Cl)c(=O)oc3c2)(c2ccccc2)OC1=O (configuration not stated) | 11.2µM | 7.08µM | 10µM | ? | 22.4µM | 10µM
O=C1C(CSCc2ccccc2)NC(=S)N1c1ccccc1 (configuration not stated) | · | · | · | – | 28µM | ·
CC(C)C1CC(CCN)(Cc2ccccc2)CCO1 (configuration not stated) | – | 14.6µM | – | ? | – | –
COc1ccc(/C=C/C(=O)N2CCc3c(cnc(C)c3CNC(=O)c3ccsc3)C2)cc1OC | – | · | · | · | – | –
O=c1c(-c2ccc(F)cc2)nc2cnc(N3CCNCC3)nc2n1Cc1ccc(F)cc1 | · | · | · | · | – | ·
CN1/C(=C/c2cccc[n+]2CCO)Sc2ccccc21 | – | – | – | – | – | –
COc1ccc(CCN2C(=O)CC(Cc3ccccc3)C2=O)cc1OC (configuration not stated) | · | · | · | – | – | ·
O=c1c(S(=O)(=O)c2ccccc2)cn(Cc2ccc(F)cc2)c2cc(N3CCCCC3)c(F)cc12 | – | · | – | · | – | –
COC(=O)c1ccc2c(=O)n(C3CCCCC3)c(SCC#N)nc2c1 | · | 0.015µM | ? | – | – | ·
Cc1ccc(C)c(-c2cc(C(=O)Nc3sc(C)c(C)c3C(N)=O)c3ccccc3n2)c1 | · | ? | ? | 11µM | 22µM | ·
COC(=O)c1ccc(CN2C(=O)[C@]3(OCCC=C[C@@H]3C)c3ccccc32)cc1 | · | – | · | · | · | ·
c1ccc(CN2CCN(c3nc(NCc4ccco4)c4ccccc4n3)CC2)cc1 | ? | ? | 13µM | ? | 32µM | ?
c1ccc2c(c1)OCC(C1=NCCN1)O2 (configuration not stated) | – | ? | 2.6µM! | –[8.37 µM] | ? | –
Cc1c(C(=O)NCC(c2ccco2)N2CCCC2)sc2ccccc12 (configuration not stated) | – | 11µM | – | – | – | –
Cc1cc([N+](=O)[O-])nn1Cc1ccc(C(=O)N/N=C/c2ccc(F)cc2)cc1 | – | ? | – | – | – | –
SMILES | Vaccinia Venus | Marburg entry inh | Lassa entry inh | HCV inhibitor | FMDV inh | Vaccinia mCherry
Cc1nnnn1/C(=C\c1ccccc1)C(=O)OCC(=O)Nc1cccc(S(=O)(=O)N(C)C)c1 | · | · | · | 10µM | 14µM | ·
O=C(Nc1cccc(N2CCC(NCc3cnn(-c4cccc(F)c4)c3)CC2)c1)c1ccncc1 | – | · | · | · | – | –
CCc1ccccc1NC(=O)c1nc2nc(C)cc(C(F)F)n2n1 | – | – | – | · | – | –
COc1ccc(C(=O)c2cn(Cc3ccc(F)cc3)c3c(F)cc(F)cc3c2=O)cc1 | – | – | ? | · | – | –
O=C(Nc1ccc(N2CCN(C(=O)c3ccccc3)CC2)cc1)c1ccc2c(c1)OCCO2 | – | ? | ? | ? | 32µM | –
Cc1ccc(Cn2nc(C)c(NC(=O)c3cc(-c4ccc(F)cc4)on3)c2C)cc1 | ? | – | – | · | ? | ?
CCC1C(=O)NCCN1Cc1ccc2c(c1)CN(Cc1cccn1-c1ccc(Cl)cn1)CCO2 (configuration not stated) | – | · | · | · | – | –
COc1ccc2[nH]c(=O)c(CN(Cc3cccs3)C(=S)Nc3cccc(C)c3)cc2c1 | – | 4.5µM | ? | ? | – | –
CC(C)c1c(C(=O)N/N=C/c2cccc(OCc3ccccc3)c2)nnn1-c1nonc1N | – | ? | ? | ? | ? | –
CCC(CC)C(=O)Nc1ccc2nc(SCC(=O)N3CCc4ccccc43)sc2c1 | – | ? | – | · | ? | –
CC(C)c1ccc(CCNC(=O)c2ccc([N+](=O)[O-])cc2)cc1 | – | ? | ? | 11µM | – | –
Cn1c(=O)c2c(nc(CN3CCN(c4ccccc4F)CC3)n2Cc2ccc(F)cc2)n(C)c1=O | – | ? | ? | · | – | –
COc1cc(Cl)c(S(=O)(=O)NCCc2c(C)[nH]c3c(C)cccc23)cc1Cl | – | – | ? | · | – | –
COCC(=O)Nc1cc(C(=O)N2CCOc3ccccc3C2)cc2nc(-c3cccnc3)n(C)c12 | – | · | · | · | – | –
Cc1ccc(CN2C[C@H](Sc3ccccn3)C[C@H]2C(=O)Nc2ccc3sc(C)nc3c2)c(C)c1 | – | · | · | · | – | –
CN(C(=O)CSc1nc2ccc(NC(=O)c3ccc(F)cc3)cc2s1)c1ccccc1 | – | ? | ? | · | ? | –
Cc1cccc(OCC(=O)Nc2ccc3c(c2)nc(CCN2CCCCC2)n3C)c1 | · | · | · | – | – | ·
COc1ccc(C(=O)CSc2nnc(-c3cc4ccccc4cc3O)n2Cc2ccco2)cc1 | – | – | ? | 11.2µM | ? | –
O=C(CN1CCN(S(=O)(=O)N2CCCCCC2)CC1)Nc1cc(Cl)ccc1Cl | – | – | – | ? | – | –
COc1ccccc1NS(=O)(=O)c1ccc(C(=O)NCC(c2ccco2)N2CCCCC2)cc1 (configuration not stated) | · | · | · | – | – | ·
CCN(CC)C(=O)c1ccc2nc3ccccc3nc2c1 | ? | – | – | – | – | 2.2µM
CCOc1cc(C)c(S(=O)(=O)Nc2ccc3cn[nH]c3c2)cc1C | ? | ? | – | 10µM | · | –
CCN(C(=O)CSc1ncccc1C(=O)Oc1cccc([N+](=O)[O-])c1)c1cccc(C)c1 | – | – | – | – | 25µM | –
COc1ccc(/C=C/C(=O)Nc2ccc3nc4c(c(Nc5ccc(OC)c(OC)c5)c3c2)CCCC4)cc1 | ? | ? | ? | · | – | ?
CC1CCN(C(=O)Nc2ccc3nc(-c4ccco4)c(-c4ccco4)nc3c2)CC1 | – | · | · | · | · | –
SMILES | Vaccinia Venus | Marburg entry inh | Lassa entry inh | HCV inhibitor | FMDV inh | Vaccinia mCherry
O=C(O)c1ccc(N/N=C/c2ccc(-c3ccccc3Cl)o2)cc1 | – | ? | ? | – | ? | ?
CCOP(=O)(OCC)c1nc(-c2ccc(Cl)cc2Cl)oc1N1CCCCC1 | – | ? | 6.3µM | ? | – | –
Cc1ccc(CSCCNC(=O)c2ccc(N(C)S(=O)(=O)c3ccccc3)cc2)cc1 | ? | ? | ? | 11µM | – | ·
Cc1ccc2c(c1)sc1nc(-c3cc4ccccc4oc3=O)cn12 | – | · | – | · | 0.32µM | –
COc1cccc(CN(Cc2ccco2)S(=O)(=O)c2ccc(S(=O)(=O)NCc3ccccc3)cc2)c1OC | · | – | ? | 11.2µM | – | ·
COc1ccc(-c2cc(C(C)=O)c(C)n2CCC(=O)Nc2ccc(C)c(Cl)c2)cc1 | – | · | – | · | – | –
CCOc1ccc(N(CC(=O)NC2CCCC2)C(=O)CSc2nnc(COc3ccccc3)o2)cc1 | – | ? | – | 22.4µM | · | –

High-throughput results (PubChem BioAssay)
